Screening data as filed in PubChem.
CCHF vOTU inh = blocks the CCHF virus ovarian tumor domain protease | inhibition, % at 11.5 µM | CCHFV vOTU protease, Pep-AMC fluorescence | AID 651958 | 370,000 compounds, 0.55% hits; in the data active means inhibition above about 30%; further: 0% = vehicle wells with enzyme and 100% = no enzyme wells
TcdB inh = inhibitors of Clostridioides difficile toxin B glycohydrolase. TcdB glycohydrolase enzymatic assay, plate reader. inhibition, % at 9.99 µM. 350,000 compounds, 0.24% hits. AID 652162; in the data active means inhibition above about 10%
Target sequence (P18177 whole entry, looked up): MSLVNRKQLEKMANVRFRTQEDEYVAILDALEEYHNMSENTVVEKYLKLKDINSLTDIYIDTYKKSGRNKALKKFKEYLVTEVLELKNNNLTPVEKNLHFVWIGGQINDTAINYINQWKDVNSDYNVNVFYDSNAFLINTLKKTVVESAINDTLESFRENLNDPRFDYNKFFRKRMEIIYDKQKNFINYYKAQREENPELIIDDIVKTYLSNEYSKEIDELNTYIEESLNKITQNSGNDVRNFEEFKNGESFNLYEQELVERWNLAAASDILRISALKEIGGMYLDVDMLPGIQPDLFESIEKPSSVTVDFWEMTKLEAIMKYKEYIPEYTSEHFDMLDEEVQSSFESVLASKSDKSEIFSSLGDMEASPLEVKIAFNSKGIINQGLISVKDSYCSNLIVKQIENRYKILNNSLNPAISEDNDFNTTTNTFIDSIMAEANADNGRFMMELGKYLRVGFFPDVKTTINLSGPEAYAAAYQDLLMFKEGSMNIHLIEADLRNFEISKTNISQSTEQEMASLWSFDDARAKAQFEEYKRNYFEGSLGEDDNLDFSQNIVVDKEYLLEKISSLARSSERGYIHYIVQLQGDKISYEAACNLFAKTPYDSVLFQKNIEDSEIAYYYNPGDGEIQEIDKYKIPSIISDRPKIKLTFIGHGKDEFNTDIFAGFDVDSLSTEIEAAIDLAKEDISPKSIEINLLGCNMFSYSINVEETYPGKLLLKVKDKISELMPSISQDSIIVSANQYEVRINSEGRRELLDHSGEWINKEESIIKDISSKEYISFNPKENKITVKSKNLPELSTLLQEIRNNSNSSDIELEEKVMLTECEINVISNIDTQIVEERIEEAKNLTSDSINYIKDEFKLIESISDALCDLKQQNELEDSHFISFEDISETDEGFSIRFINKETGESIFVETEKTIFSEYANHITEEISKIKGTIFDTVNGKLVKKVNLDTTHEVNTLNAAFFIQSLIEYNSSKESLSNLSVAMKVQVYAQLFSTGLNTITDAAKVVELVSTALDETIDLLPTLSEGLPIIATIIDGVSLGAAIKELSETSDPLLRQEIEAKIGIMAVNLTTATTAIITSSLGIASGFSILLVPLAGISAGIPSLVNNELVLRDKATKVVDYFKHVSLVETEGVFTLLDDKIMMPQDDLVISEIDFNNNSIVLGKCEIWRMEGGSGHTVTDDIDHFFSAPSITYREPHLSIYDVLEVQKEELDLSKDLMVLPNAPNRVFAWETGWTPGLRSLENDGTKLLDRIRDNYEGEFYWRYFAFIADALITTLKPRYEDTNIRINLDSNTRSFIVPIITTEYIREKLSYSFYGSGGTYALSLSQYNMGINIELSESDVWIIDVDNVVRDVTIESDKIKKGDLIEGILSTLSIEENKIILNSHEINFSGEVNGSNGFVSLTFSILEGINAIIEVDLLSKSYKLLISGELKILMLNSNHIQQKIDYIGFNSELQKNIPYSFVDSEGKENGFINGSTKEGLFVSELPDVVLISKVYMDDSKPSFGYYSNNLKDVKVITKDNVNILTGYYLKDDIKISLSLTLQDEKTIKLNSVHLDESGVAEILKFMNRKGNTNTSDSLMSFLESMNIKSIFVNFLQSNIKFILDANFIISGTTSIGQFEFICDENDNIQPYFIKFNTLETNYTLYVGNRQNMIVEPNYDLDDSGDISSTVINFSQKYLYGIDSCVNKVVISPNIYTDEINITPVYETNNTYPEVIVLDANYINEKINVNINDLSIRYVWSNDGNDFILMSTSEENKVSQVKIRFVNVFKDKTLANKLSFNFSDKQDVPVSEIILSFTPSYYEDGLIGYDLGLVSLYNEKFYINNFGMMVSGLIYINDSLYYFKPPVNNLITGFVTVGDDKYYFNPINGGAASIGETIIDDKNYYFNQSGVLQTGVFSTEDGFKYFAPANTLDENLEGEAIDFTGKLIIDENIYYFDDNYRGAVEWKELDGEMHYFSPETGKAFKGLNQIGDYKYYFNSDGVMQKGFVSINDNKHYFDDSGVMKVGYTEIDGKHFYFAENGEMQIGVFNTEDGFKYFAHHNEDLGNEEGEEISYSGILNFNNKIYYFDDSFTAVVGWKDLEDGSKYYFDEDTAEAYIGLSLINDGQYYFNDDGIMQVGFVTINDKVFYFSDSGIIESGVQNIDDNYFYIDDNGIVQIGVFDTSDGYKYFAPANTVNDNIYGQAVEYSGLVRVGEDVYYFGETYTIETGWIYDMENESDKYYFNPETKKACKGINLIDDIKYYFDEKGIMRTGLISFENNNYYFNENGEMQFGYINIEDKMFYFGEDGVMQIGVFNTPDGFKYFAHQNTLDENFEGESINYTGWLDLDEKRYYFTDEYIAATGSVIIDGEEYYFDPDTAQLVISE
DUSP3 inh = blocks human VHR1 dual specificity phosphatase | P51452 | recombinant VHR phosphatase, pNPP absorbance | inhibition, % at 13.3 µM | 290,000 compounds, 0.52% hits; in the data active means inhibition above about 50%
Vc quorum ag = induces V. cholerae light production without autoinducers; activation, % at 18.7 µM; V. cholerae BH1578 lux reporter, luminescence, 6 h; 350,000 compounds, 0.16% hits; in the data active means activation mostly above about 9.7%, no sharp cut-off
PrPC surface inh = cell surface PrPC inhibition, primary TR-FRET screen; P04156; 370,000 compounds, 0.43% hits; TR-FRET read-out; inhibition, % at 13.8 µM; in the data active means inhibition above about 24%; further: 0% = median of the test wells and 100% = reference compound wells
SSB-PriA inh = inhibitors of Klebsiella pneumoniae PriA binding to SSB C-terminal tail; AlphaScreen SSBct-PriA binding, biotinylated peptide; inhibition, % at 33 µM; 430,000 compounds, 0.6% hits; in the data active means inhibition mostly above about 37%, no sharp cut-off; inactive means mostly below about 20%;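 further: plate controls were negative control peptide for no effect and reference peptide for full effect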
PrPC TRFRET cf = confirmation of inhibitors of cell surface human prion protein | shares compounds with PrPC surface inh | inhibition, % at 13.8 µM | AID 743200 | cell surface PrPC level, TR-FRET | 1,500 compounds, 65% hits; in the data active means inhibition above about 25%
LD9 tox = LD9 cell cytotoxicity, PrPc inhibitor counter-screen | LD9 cells cytotoxicity, luminescence viability | 1,500 compounds, 29% hits | inhibition, % at 13.8 µM | shares compounds with PrPC surface inh; in the data active means inhibition above about 9.5%
Numbers without * were called inactive; i = inactive; . = not tested or not shown. Rows were chosen to be rich in hits. Some 1.5% of all compounds tested hit in one or more screens of this group.

SMILES | CCHF vOTU inh | TcdB inh | DUSP3 inh | Vc quorum ag | PrPC surface inh | SSB-PriA inh | PrPC TRFRET cf | LD9 tox
Cc1ccc(S(=O)(=O)N2CCN(CC(O)c3ccccc3)CC2)cc1C (centres undefined) | 0 | 1 | 41 | -1 | 57* | 6 | 6 | -5
Cn1c(=O)c2cc(NC(=O)NCc3ccccc3)ccc2n1Cc1cccc(C(F)(F)F)c1 | -119 | -2 | . | 0 | 25* | . | 15 | -3
CC(=O)c1sc(NC(=O)C(C)(C)C)nc1C | 4 | . | 9 | -1 | 26* | -5 | 27* | 1
COC(=O)C1=C(c2cccc(OCc3ccccc3)c2)C[C@@H]2CC[C@H]1N2C(=O)NCc1ccc(C(C)(C)C)cc1 | 23 | 1 | . | -1 | 10 | -14 | . | .
O=C(Nc1nc(C(=O)NCc2c(F)cccc2F)cs1)c1ccc(Cl)cc1 | . | . | . | . | . | -6 | . | .
COc1ccc(OC)c(-c2csc(NC(=O)Cn3[nH]c(=O)c4ccccc4c3=O)n2)c1 | -5 | 2 | -9 | i | 27* | 7 | 25* | 38*
CC(=O)c1ccc(N=Nc2ccc(N(C)C)cc2)cc1 | 2 | -4 | -3 | i | 9 | 1 | . | .
CCOc1ccc(NC(=O)CCCOc2cc(=O)n(C)c3ccccc23)cc1 | -14 | . | 3 | -1 | -11 | -5 | . | .
Cc1ccc(S(=O)(=O)N2CCOC23CCN(C(=O)c2ccc(Cl)cc2Cl)CC3)cc1 | 17 | 0 | -4 | 0 | 48* | 0 | 32* | 0
O=C(O)CNC(=O)c1cccc(C(F)(F)F)c1 | 2 | 1 | 13 | 0 | -5 | 2 | . | .
C=CCN1C(=O)c2ccc(C(=O)N(C)CC(=O)Nc3ccccc3Cl)cc2C1=O | 2 | -1 | . | -1 | 5 | 2 | . | .
COc1ccc(NC(=O)NCCn2ncccc2=O)c(OC)c1 | . | . | . | . | . | -15 | . | .
COc1ccc(Cl)cc1S(=O)(=O)NCc1ccc2c(c1)OCO2 | . | . | . | . | . | -4 | . | .
COc1ccc(C(=O)Nc2cccc(-c3cn4nc(OC)ccc4n3)c2)c(OC)c1 | . | . | . | . | . | -4 | . | .
O=C1COc2cc(O)ccc21 | 5 | 2 | . | i | 28* | 1 | 16 | -1
Cc1ccc(C)c(S(=O)(=O)N2CCN(C(=O)c3ccccc3Cc3ccccc3)CC2)c1 | -2 | -1 | . | -14 | 55* | -14 | 0 | -3
Cn1c(=O)cc(OCCCC(=O)Nc2cc(-c3ccncc3)ccn2)c2ccccc21 | . | . | . | . | 27* | . | 35* | 13*
O=C(Nc1ccc(N2CCN(C(=O)c3ccco3)CC2)cc1)c1ccc2c(c1)OCO2 | -2 | . | 48 | 0 | 25* | -5 | 15 | 3
COc1ccc(C(CNC(=O)C(=O)Nc2ccc(F)cc2F)N2CCN(C)CC2)cc1 (centres undefined) | . | . | . | . | . | -7 | . | .
C[C@@H]1COC(=O)[C@H](Cc2ccc(F)cc2)C/C=C\C[C@@H](CC(=O)NCCO)C(=O)N1 | 6 | 1 | . | i | 44* | 7 | 7 | -3
NC(=S)NN=Cc1nccc2c(C(F)(F)C(F)(F)C(F)(F)F)cccc12 | 21 | 0 | . | i | 28* | . | 29* | 60*
Cc1ccc(S(=O)(=O)N2CCCCC2C(=O)O)cc1 (centres undefined) | -1 | 2 | -5 | 0 | 2 | -14 | . | .
O=C(NCc1ccco1)c1cccc(NC(=O)c2ccco2)c1 | -14 | . | 6 | i | 20 | -14 | . | .
COC1(NC(=O)c2ccccc2)C(C)=CC(=O)C=C1C | 10 | 0 | -12 | -1 | -6 | -20 | . | .
O=C(Nc1ccccc1)c1cc(C2CCCCN2S(=O)(=O)c2ccccc2)on1 (centres undefined) | 18 | -7 | . | 0 | 29* | . | 15 | 1
O=C(Nc1ccc2c(c1)OCO2)c1cc(C2CCCCN2S(=O)(=O)c2cccs2)on1 (centres undefined) | -1 | 1 | . | 0 | 57* | . | 48* | 2
CC(C)C[C@H]1CN=C(Nc2ccccc2)N1CCCC1CCCCC1 | 6 | 0 | 17 | i | 8 | 5 | . | .
Cc1cc(C)cc(NC(=O)C2CCCN2S(=O)(=O)c2ccc3c(c2)C(C)(C)C(=O)N3C)c1 (centres undefined) | 0 | 2 | 13 | 0 | 37* | -7 | 19 | -4
CC(C)(C)c1nnc(N/N=C/c2cc(Br)ccc2O)n(N)c1=O | 2 | . | 23 | 0 | -5 | . | . | .
